# The list shows a part of the results. Inconclusive results are not listed. Calls of active or inactive are those of the source. Calls follow the shape of the dose curve; as a rule, active = well fitted inhibition curve with a large enough effect; inconclusive = small, poorly fitted or top-dose-only effect; inactive = no such curve, though single readings can be large or run the other way.
# Biological target: ATP-dependent DNA helicase Q1 (Homo sapiens) (UniProt P46063)
# Test: Confirmation qHTS Assay for Inhibitors of RecQ-Like Dna Helicase 1 (RECQ1); also: nearly all actives have a fitted effect of over 45% in size
# Details: RECQ1 helicase DNA unwinding, fluorescence
# From the text: Survival of cells and the faithful propagation of the genome depend on elaborate mechanisms of detecting and repairing DNA damage. Treatment of advanced cancer relies on radiation therapy or chemotherapy, which kill cancer cells by causing extensive DNA damage. It is often found, that cancer cells develop resistance to therapy through enhanced activity of DNA repair functions; this has led to an increased interest in developing drugs that interfere with DNA repair, which could sensitize cancer cells to conventional therapy.
# This validation qHTS assay pertains to human RECQ1, which is important in resolving abnormal DNA structures formed during replication or homologous recombination. Shutting down the expression of RECQ1 leads to chromosomal instability and higher radiation sensitivity in cultured cells.
# The validation assay was a fluorescence quenching based kinetic qHTS for RECQ1 Helicase DNA unwinding. The activity was measured as ATP-dependent separation of a 20-bp DNA duplex extended by 30-nt single-stranded tails (forked duplex). The forked DNA substrate was tagged with rhodamine fluorophore (carboxytetramethyl rhodamine, TAMRA) and BHQ-2 (Black Hole Quencher 2) dark quencher. Strand separation results in an increase in the fluorescence of TAMRA (excitation 525 nm, emission 598 nm). […]
# Potency is read from the fitted curve at half-maximal effect.
# Sequence of ATP-dependent DNA helicase Q1 (Homo sapiens) (P46063 whole entry, looked up): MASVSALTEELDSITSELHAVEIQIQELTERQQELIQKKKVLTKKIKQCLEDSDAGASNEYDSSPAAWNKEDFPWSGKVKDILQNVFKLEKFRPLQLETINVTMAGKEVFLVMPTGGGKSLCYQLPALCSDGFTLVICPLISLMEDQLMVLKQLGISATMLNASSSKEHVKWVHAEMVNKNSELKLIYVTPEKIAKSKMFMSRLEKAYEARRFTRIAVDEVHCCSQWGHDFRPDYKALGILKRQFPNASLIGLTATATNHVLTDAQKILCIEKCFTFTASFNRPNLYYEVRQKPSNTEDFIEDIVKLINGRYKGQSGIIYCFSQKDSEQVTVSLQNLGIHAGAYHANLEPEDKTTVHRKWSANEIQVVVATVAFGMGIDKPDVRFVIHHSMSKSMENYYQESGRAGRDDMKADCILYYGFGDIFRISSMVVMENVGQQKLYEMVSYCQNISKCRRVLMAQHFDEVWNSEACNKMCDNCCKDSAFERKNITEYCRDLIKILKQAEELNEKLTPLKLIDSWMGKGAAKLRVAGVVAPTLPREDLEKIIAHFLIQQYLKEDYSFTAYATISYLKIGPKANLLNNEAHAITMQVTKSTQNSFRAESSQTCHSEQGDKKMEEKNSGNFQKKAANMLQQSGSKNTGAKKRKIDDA
structure (smiles),measurement,value
O=C(O)c1cc[c]([Sb](=[O])([OH])[OH])cc1[N+](=O)[O-],Potency,913 nM (active)
